This is a sample that favours compounds with a hit; in the whole collection about 3.3% have one here.
HttQ103 aggreg: inhibitors of mutant huntingtin aggregate formation in PC12 cells; PC12 HttQ103-GFP aggregates, Acumen cytometry, 40 h; Potency, µM (series often up to 46.1 µM), for the others: at the highest dose activity change, negative = inhibition, most hits filed as inhibitors; 220,000 tested, 1.1% active; AID 1688; further: potency means the concentration at half of the fitted maximal effect; on the % scale 0 is the no-effect control and ±100 the full control effect; nearly all actives have a fitted effect of over 60% in size
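Steps: seed 1500 PC12 HTTQ103-GFP cells/well; add tebufenozide, 100 nM final; add compound titration; add ATPLite reagent; quantify GFP aggregates by laser scanning cytometry.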
12-hLO inh: blocks human 12-lipoxygenase activity | purified 12-hLO, xylenol orange hydroperoxide absorbance | Potency, µM (doses to about 57.1 µM), for the others: at the highest dose activity change, negative = inhibition, actives largely listed as inhibitors | 150,000 tested, 0.12% active | AID 1452; further: potency means the concentration at half of the fitted maximal effect; on the % scale 0 is the no-effect control and ±100 the full control effect; nearly all actives have a fitted effect of over 55% in size
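Hydroperoxide output read as Fe(III)-xylenol orange absorbance, 573-to-405 nm ratio, after 30 min reaction with 40 uM arachidonic acid. Enzyme: 150 nM purified human 12hLO, 15 min compound preincubation; 25 mM Hepes pH 7.0, room temperature.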
IMPase cell inh: IMPase inhibition in cells; P97697; CHO-M1 cells, IP1 accumulation, HTRF TR-FRET ratio; inhibition (IP1 accumulation), % at 46.1 µM; 120,000 tested, under 10 active; AID 901; active means well fitted curve in the direction sought with a large enough effect in the signal ratio, not every such curve was filed as active; inconclusive means small, poorly fitted or top-dose-only effect, or a change in a side signal; inactive means no such curve, though single readings can be large or run the other way; the % refers to the signal ratio;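 further: cells stimulated with carbachol in lithium chloride buffer; plate controls were DMSO basal wells for no effect and reference inhibitor wells for full effect; higher means more IMPase inhibition seen as more IP1 and lower FRET ratio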
Target sequence (P97697 whole entry, looked up): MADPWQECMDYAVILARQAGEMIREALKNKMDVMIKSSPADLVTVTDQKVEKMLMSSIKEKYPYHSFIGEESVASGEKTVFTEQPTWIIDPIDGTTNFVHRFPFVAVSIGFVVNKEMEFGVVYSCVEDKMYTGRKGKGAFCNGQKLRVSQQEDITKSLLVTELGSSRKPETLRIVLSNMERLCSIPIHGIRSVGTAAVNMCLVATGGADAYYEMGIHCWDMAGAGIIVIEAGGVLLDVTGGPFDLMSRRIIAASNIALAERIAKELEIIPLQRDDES
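Seeded CHO-M1 cells were dosed with compound at up to 46 uM, stimulated with carbachol for 30 min, then lysed in IP-One detection reagents. Higher IP1 lowers the TR-FRET signal.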
PNC inhibitor: perinucleolar compartment assembly inhibition; PC3M PTB-GFP, PNC prevalence imaging, 16 h; hits give low values; activity change (PNC), negative = inhibition, % at 10 µM; 140,000 tested, 3.1% active;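 active means readout at or below -70, meaning at least 70% loss of cells showing the perinucleolar compartment, a nuclear body marking cancer cells; inconclusive means readout between -30 and a set limit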;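 further: plate controls were DMSO wells for no effect and camptothecin positive control wells for full effect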
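PC3M cells stably expressing PTB-GFP, 750–1000 cells/well, treated 16 h at 37 °C with compound (23 nl of library stock), in duplicate. After paraformaldehyde fixation and Hoechst stain, imaged at 20x; PNC prevalence scored by image analysis.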
HTT ATP protect: protects HTT-Q103 PC12 cells, measured by ATP; PC12 HTT-Q103 induced, cytoprotection, ATP luminescence, 40 h; 230,000 tested, 0.14% active; Potency, µM (highest dose often 56.4 µM), without a hit: cytoprotection (ATP increase), actives largely listed as activators; further: potency means the concentration at half of the fitted maximal effect; % of control where 0% means no effect; nearly all actives have a fitted effect of over 45% in size
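Stable PC12 Q103-GFP cells in serum-supplemented, phenol red-free DMEM; induction by tebufenozide at 100 nM final; compound dose series; cell viability quantified luminescently from ATP.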
NPSR antagonist: antagonists of human neuropeptide S receptor cAMP signaling | Q6W5P4 | 220,000 tested, 1% active | CHO-NPSR cells, cAMP TR-FRET, antagonist mode | Potency, µM (top dose mostly 38.3 µM), for the others: at the top dose activity change, negative = inhibition, most hits filed as inhibitors; further: potency means the concentration at half of the fitted maximal effect; on the % scale 0 is the no-effect control and ±100 the full control effect; nearly all actives have a fitted effect of over 50% in size
Target sequence (Q6W5P4 whole entry, looked up): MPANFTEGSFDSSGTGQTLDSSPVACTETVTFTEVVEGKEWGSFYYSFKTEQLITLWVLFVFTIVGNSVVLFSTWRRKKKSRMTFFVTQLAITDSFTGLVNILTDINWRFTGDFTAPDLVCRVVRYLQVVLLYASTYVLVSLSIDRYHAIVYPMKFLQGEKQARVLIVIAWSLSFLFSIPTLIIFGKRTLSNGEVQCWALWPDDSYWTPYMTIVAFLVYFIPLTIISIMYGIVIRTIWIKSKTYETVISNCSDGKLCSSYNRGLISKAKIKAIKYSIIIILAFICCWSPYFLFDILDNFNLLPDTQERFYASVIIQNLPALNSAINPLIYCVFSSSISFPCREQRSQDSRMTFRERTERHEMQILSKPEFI
Starred values were filed as active, the others as inactive; ? = inconclusive; . = no result given; [ ] = another dose, or the depositor's remark. Unless noted, the call rests on the fitted dose curve; in most records, active means well fitted curve in the direction sought with a large enough effect; inconclusive means small, poorly fitted or top-dose-only effect, or another doubt; inactive means no such curve, though single readings can be large; an effect the other way counts as inactive or inconclusive.

SMILES	HttQ103 aggreg	12-hLO inh	IMPase cell inh	PNC inhibitor	HTT ATP protect	NPSR antagonist
Cc1cc(C)cc(Cn2ncc(Cl)c(Cl)c2=O)c1	?	-3%	.	?	.	?
Oc1ccc(Cl)cc1C1=Nc2ccccc2N=C(c2ccco2)C1	-13%	1%	8	-100*	-1%[10 µM]	?
N#C/C(=C\c1c[nH]c2ccccc12)C(=O)c1ccc(O)c(O)c1	.	4µM*	10	.	9%[1.9 µM]	-17%[46.1 µM]
Cc1nn2c(NCCCN3CCOCC3)c3c(nc2c1-c1ccccc1)CCC3	-7%	4%	15	?	-24%	?
Cc1cc(C)cc(N(CCC(=O)O)S(=O)(=O)c2ccc(Cl)cc2)c1	10%	-3%	-1	?	30%[10 µM]	-13%[46.1 µM]
CCOC(=O)C1=C(c2ccccc2)N=c2s/c(=C\c3ccc(O)cc3)c(=O)n2C1c1cccs1 (stereo not drawn)	?	-2%	-1	21	-78%	10µM*
O=C(Nc1ccccc1C(=O)N/N=C/c1ccco1)c1ccc(F)cc1	-30%	-11%	.	-86*	.	-6%
N=c1ccn2c(n1)O[C@H]1[C@@H](OP(=O)(O)O)[C@H](CO)O[C@H]12	.	5%[11.4 µM]	.	.	-17%[10 µM]	.
CCN(C(=O)c1ccco1)c1nnc(-c2ccc(OC)cc2)s1	-9%	5%	-7	-100*	-38%[10 µM]	?
CN(C(=O)COc1ccccc1C(=O)NCCc1ccccc1)c1ccccc1	7%	-2%	.	-100*	-20%[10 µM]	-7%
O=C(N/N=C/c1c(O)ccc2ccccc12)c1cccc(C(F)(F)F)c1	4µM*	?	.	-93*	.	-10%
O=C(CSc1nc(-c2ccco2)cc(C(F)(F)F)n1)Nc1ccc(C(=O)N2CCOCC2)cc1	1%	-3%	-6	-100*	12%[10 µM]	-20%[46.1 µM]
O=C(O)CSc1ncccc1[N+](=O)[O-]	.	-1%[11.4 µM]	.	.	-2%[10 µM]	.
Cn1c(=O)[nH]c2ncccc21	0%[9.22 µM]	.	.	.	-10%[10 µM]	28%
Cc1csc(SC(C)C(=O)Nc2ccc(Cl)cn2)n1 (stereo not drawn)	12%	-3%	-1	4	3%	-5%[46.1 µM]
O=C(Nc1ccc(N2CCOCC2)c(Cl)c1)c1ccc(Cl)cc1	?	.	.	.	-111%	2%
COc1cc(NC(=S)N2CCN(c3ccccn3)CC2)cc(OC)c1	8.9µM*	-1%	-2	33	21%[10 µM]	5%[46.1 µM]
COc1ccc(C(=O)c2ccccc2)c2c(O)ccc(C(=O)c3ccccc3)c12	3.5µM*	2%	3	-26	1%	?
Cc1ccnc(SCc2cc(=O)c(OC(=O)c3ccc(Br)o3)co2)n1	4%	-6%	-10	-83*	10%[10 µM]	30%
O=C(c1ccncc1)N1CCC2(CCN(Cc3nccs3)CC2)CC1	.	4%	.	.	5%	.
Cc1cc(C)cc(NC(=O)CSc2nnc(CNC(=O)c3c(F)cccc3Cl)o2)c1	.	.	8	.	.	.
O=C(NCc1ccccc1F)C1CCCN(C(=O)NC2CCCCC2)C1 (stereo not drawn)	6%	-1%	8	-124*	-13%[10 µM]	0%[46.1 µM]
Cc1ccc(NC(=O)CSc2nnc(Cc3ccccc3)o2)c(C)c1	21%	.	.	.	-4%	3%
CCCCC(=O)Nc1nnc(C)s1	3%	-1%	-5	56	-26%[10 µM]	1%[46.1 µM]
Nc1ncnc(Sc2ccc(Cl)cc2)c1[N+](=O)[O-]	?	-1%	.	-103*	.	-2%
SMILES	HttQ103 aggreg	12-hLO inh	IMPase cell inh	PNC inhibitor	HTT ATP protect	NPSR antagonist
CC1(C)C[C@](C)(C(=O)c2ccccc2)C=C1c1ccccc1	.	.	.	.	0%	.
Cc1c(C)c2cc(Cl)c(OCc3nn[nH]n3)cc2oc1=O	22%	-1%	-4	-122*	0%	-7%[46.1 µM]
CCCS(=O)(=O)N1CCCC(C(=O)NCCc2ccc(OC)c(OC)c2)C1 (stereo not drawn)	16%	-2%	2	-92*	-17%[1.9 µM]	-9%[46.1 µM]
Cc1ccc(NC(=O)CSc2nc(N)c3c4c(sc3n2)CSC(C)(C)C4)cc1	27%	-22%	.	-93*	28%[10 µM]	-38%
COC(C[C@@H](O)CC(=O)[C@H](C)OCc1ccccc1)OC	8%[9.22 µM]	.	.	.	1%[10 µM]	17%
COC(=O)N1CCC2(CCN(Cc3cc(C(F)(F)F)cc(C(F)(F)F)c3)CC2)CC1	.	3%	.	.	-58%	.
CSc1nc2ccc(NS(=O)(=O)c3ccc4c(c3)OCCO4)cc2s1	8.9µM*	-19%	1	15	11%[10 µM]	-18%[46.1 µM]
COc1cccc(Nc2nc3cc(Cl)c(Cl)cc3nc2-n2nc(C)cc2C)c1	.	.	-1	.	.	.
COC(=O)CN(c1ccccc1)S(=O)(=O)c1cc(Br)ccc1OC	-5%	.	.	.	-11%	39%
CCCCc1ccc(-c2csc(/C(C#N)=C\c3ccco3)n2)cc1	-7%	-5%	.	-111*	.	-3%
Cc1ccc(CS(=O)(=O)CCC(=O)NCC2CCCO2)cc1 (stereo not drawn)	-3%	-1%	-8	-84*	-6%[10 µM]	18%[46.1 µM]
Cc1c(C(=O)O)oc2ccc(S(=O)(=O)NCc3ccc(F)cc3)cc12	0%	-2%	0	0	0%	1%[46.1 µM]
CC1(COc2ccc(CC3SC(=O)NC3=O)cc2)CCCCC1 (stereo not drawn)	-43%	1%	.	.	-70%	.
O=C1NC(=O)C(=C2CCCCCC2)S1	?	-2%	.	-105*	-14%[10 µM]	10%
CCNC(=S)Nc1ccc(N(c2ccccc2)C(C)C)cc1	?	?	10	?	-9%	-15%[46.1 µM]
CCc1cccc(CC)c1NC(=S)NCCc1c(C)[nH]c2ccc(C)cc12	6.3µM*	?	.	27	.	-17%
Clc1cccc2sc(N3CCCCC3)nc12	-18%	-12%	2	-82*	12%	5%[46.1 µM]
O=C(N/N=C\c1cccc(Cl)c1)c1n[nH]c2c1CCCC2	2%	-1%	4	-24	19%[10 µM]	-18%[46.1 µM]
CO/N=C/c1ccc(Oc2ccc([N+](=O)[O-])cc2[N+](=O)[O-])c(OC)c1	?	6%	.	?	.	1%
CCCCCCCNC1=CC(=O)CC(c2ccccc2)C1 (stereo not drawn)	-31%	-2%	-1	25	13%[10 µM]	-20%[46.1 µM]
O=c1cnc2cnc(Nc3ccccc3)nc2n1CCc1ccccc1	.	.	.	.	-90%	.
COc1cccc(-c2nnc3sc(C4CCCCC4)nn23)c1	2µM*	3%	-3	22	?	-17%[46.1 µM]
Cn1c(CN2CCCCC2)nc2cc(NS(=O)(=O)c3ccc(Cl)cc3)ccc21	31%	-20%	14	-7	26%	-13%[46.1 µM]
CCCCCC[N+](C)(C)CCSSCC[N+](C)(C)CCCCCC	-8%[9.22 µM]	.	.	.	10%[10 µM]	18%
